Source: PubChem BioAssay (National Center for Advancing Translational Sciences (NCATS))
TDP1 cell CPT = DT40-hTDP1 cell growth loss with CPT. chicken DT40 Tdp1-/-;hTDP1 cells + 20 nM CPT, ATP luminescence, 48 h. Potency, µM (series often up to 46.2 µM), without a hit: at the highest dose activity change, negative = growth inhibition, usual class: inhibitors. hit rate 12% among 420,000; further: nearly all actives have a fitted effect of over 55% in size
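Chicken DT40 Tdp1-/- cells stably complemented with human TDP1 were seeded at 400 cells/well in medium containing 20 nM camptothecin, exposed to pin-transferred compounds, and grown at 37 °C for at least 48 hr. Viability was read as ATP luminescence.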
HT1080-NT tox = kills 2HG-producing HT-1080-NT fibrosarcoma cells; HT-1080-NT fibrosarcoma viability, CellTiter-Glo ATP luminescence, 48 h; Potency, µM (series often up to 46.1 µM), without a hit: at the top dose activity, negative = less viability, most hits filed as cytotoxic; hit rate 1.6% among 360,000; AID 686970;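 further: NT is the 2HG producing partner of a matched IDH1 knockdown line; 0% = DMSO-treated cells and -100% = media-only wells without cells; nearly all actives have a fitted effect of over 55% in size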
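A 48-hour cytotoxicity screen used HT-1080-NT cells plated 2 hours before compound delivery. ATP-based CellTiter-Glo luminescence measured viability, normalized to DMSO and no-cell controls.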
KB-V1 MDR tox = kills drug-selected multidrug resistant KB-V1 cells; KB-V1 MDR cells viability, CellTiter-Glo, 72 h; Potency, µM (top dose mostly 46.1 µM), usual class: cytotoxic; hit rate 3.4% among 400,000; AID 1347076; further: nearly all actives have a fitted effect of over 60% in size
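Potencies derive from concentration-effect curves fitted to normalized luminescence (CellTiter-Glo) of KB-V1 cells treated for 72 h at 37 degrees C in phenol-red-free DMEM containing 10% FBS.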
HT1080 IDH1KD tx = HT-1080 IDH1 knockdown cell toxicity (counter line). HT-1080 IDH1 knockdown viability, ATP luminescence, 48 h. Potency, µM (doses to about 46.1 µM), for the others: top-dose activity, negative = toxicity, usual class: cytotoxic. hit rate 2% among 360,000;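 further: 0% = DMSO wells and -100% = cell-free medium wells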
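After a 2 h attachment period, IDH1KD HT-1080 cells took pin-transferred compound for 48 h at 37 °C; ATP-based luminescence after 10 min room-temperature reagent incubation reported viability.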
DT40 TDP1 no CPT = qHTS for Inhibitors of human tyrosyl-DNA phosphodiesterase 1 (TDP1): qHTS in cells in absence of CPT; DT40 Tdp1-/- hTDP1 cells, no CPT, ATP luminescence, 48 h; Potency, µM (titrated, usually from 46.2 µM), inactives show at the top dose activity change, negative = growth inhibition, hits mostly inhibitors; hit rate 15% among 420,000; further: nearly all actives have a fitted effect of over 55% in size
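Chicken DT40 Tdp1-/- cells stably complemented with human TDP1 were seeded at 400 cells/well with DMSO in place of 20 nM camptothecin. After compound pinning, cells grew at least 48 hr at 37 °C; viability read by CellTiter-Glo luminescence.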
KB-3-1 cytotox = KB-3-1 parental cell cytotoxicity; hit rate 1.4% among 400,000; Potency, µM (top dose mostly 46.1 µM), most hits filed as cytotoxic; KB-3-1 viability, CellTiter-Glo ATP luminescence, 72 h; further: nearly all actives have a fitted effect of over 60% in size
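Luminescent ATP read-out (CellTiter-Glo) measures survival of drug-naive KB-3-1 cells after 72 h compound exposure at 37 °C. Titration series was screened from lowest to highest concentration, with DMSO vehicle plates as background controls.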
The depositor's hits bear a star; i = inactive; ? = inconclusive; . = no result shown. Shown are actives, neighbours in structure and some others; about 19% of the full set was active somewhere. The call rests on the fitted dose curve; in most records, active means well fitted curve in the direction sought with a large enough effect; inconclusive means small, poorly fitted or top-dose-only effect, or another doubt; inactive means no such curve, though single readings can be large; an effect the other way counts as inactive or inconclusive. Unless noted, on the % scale 0 is the no-effect control and ±100 the full control effect; potency means the concentration at half of the fitted maximal effect.

SMILES	TDP1 cell CPT	HT1080-NT tox	KB-V1 MDR tox	HT1080 IDH1KD tx	DT40 TDP1 no CPT	KB-3-1 cytotox
COc1cc(CNc2ncnc3c2ncn3[C@H]2CN(Cc3ccccc3)C[C@@H](COC(C)=O)O2)cc(OC)c1OC	?	18.0%	i	-2.7%	16.4µM*	i
COc1cc(/C=C/C(=O)c2cccs2)cc(OC)c1OC	3.76µM*	.	.	.	1.5µM*	.
BrC(=C\c1ccccc1)/C=N/N1CCN(c2ccccc2)CC1	1.16µM*	?	i	?	7.31µM*	i
COc1cc(O)c2c(=O)cc(-c3ccccc3)oc2c1	?	-5.1%	i	1.2%	?	i
CCc1c(C(=O)N/N=C/c2ccc(OCc3ccc(F)cc3)c(OC)c2)nnn1-c1nonc1N	23.1µM*	-0.5%	?	?	5.8µM*	?
COc1ccc(OC)c(CNC(=O)CN(c2ccc(C)cc2)S(=O)(=O)N(C)C)c1	-14.3%	.	i	.	-19.8%	i
CCn1c(SCC(=O)Nc2ccc(NC(C)=O)cc2)nc2c1c(=O)n(C)c(=O)n2C	-1.1%	-20.3%	i	-14.3%	?	i
COc1ccc(Cn2cc(S(=O)(=O)c3ccc(C)cc3)c(=O)c3cc(F)ccc32)cc1	-23.5%	.	i	.	-12.9%	i
CCNc1ccc(C(=O)OCC(=O)c2cc(C)n(Cc3ccc4c(c3)OCO4)c2C)cc1[N+](=O)[O-]	?	19.9%	?	19.6%	?	i
COc1cc(-c2nnc(SCC(=O)N(Cc3ccccc3)C(C)(C)C)o2)cc(OC)c1OC	13µM*	-24.6%	?	-4.6%	14.6µM*	i
Cc1oc(-c2ccc(Cl)cc2)nc1CS(=O)CC(=O)NCc1ccc(Cl)cc1 (centres undefined)	?	.	i	.	?	i
CCOC(=O)c1c(NC(=O)CCN2CCOCC2)sc2c1CC(C)(C)OC2	3.1%	2.5%	16.4µM*	-6.1%	?	i
CCOc1ccc(Nc2nc(NCCN3CCOCC3)nc(OC)n2)cc1	-6.3%	-0.9%	18.4µM*	-1.3%	-22.5%	i
S=C(NCCc1ccccc1)NCCc1ccccc1	?	-11.0%	?	-0.7%	?	i
C#Cc1ccc([C@H]2C=C(C(=O)NCc3nc4ccccc4[nH]3)O[C@@H](OCC)[C@@H]2CCCO)cc1	?	0.0%	?	2.6%	?	i
CC1(C(=O)Nc2ccc3c(c2)OCCO3)CSCC(=O)N1C1CC1 (centres undefined)	18.0%	5.5%	i	-4.2%	2.4%	i
CCO[C@H]1OC(C(=O)NCc2nc3ccccc3[nH]2)=C[C@@H](c2ccc(Br)cc2)[C@@H]1CCCO	?	?	i	-28.4%	?	i
CC(C)(C)C(=O)Nc1ccccc1C(=O)Nc1cc(Cl)ccc1Cl	?	3.7%	16.4µM*	-0.5%	?	i
COc1ccc(-c2ccc(-c3cc(=O)oc4cc(OC)c(OC)c(OC)c34)cc2)cc1F	18.4µM*	-0.5%	i	-0.7%	23.1µM*	i
CC(C)CSc1ccccc1NC(=O)c1sc2nc(-c3ccncc3)ccc2c1N	5.8µM*	.	i	.	7.31µM*	i
COc1ccc(NC(=O)COc2ccc(-c3nn(C)c(=O)c4ccccc34)cc2)cc1	?	-14.3%	?	?	?	i
